Only some compounds are listed: those with a hit (about 10% of all), similar ones and a draw of the others.
GPT2 inhibitor: Primary qHTS assay for inhibitors of Glutamate pyruvate transaminase 2 (GPT2); Alanine aminotransferase 2 (Homo sapiens), Q8TD30; Recombinant GPT2, coupled pyruvate oxidase/HRP Amplex Red fluorescence; Potency, µM (doses to about 57.7 µM), inactives show at the top dose activity change, negative = inhibition, most hits filed as inhibitors; 0.25% of 100,000 active; AID 1671188, 2021; note: % is set by controls: 0 for no effect and ±100 for the full control effect; nearly all actives have a fitted effect of over 60% in size
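Fluorescence of coupled pyruvate oxidase/HRP/Amplex Red system (50uM Amplex, 30 min, dark) reports pyruvate formed by GPT2. Enzyme reaction: 10ng/uL GPT2, 2mM L-alanine, 250uM a-KG, 30 min room temperature, pH 7.5; 50uM AOA control.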
FLuc inh-1: Firefly luciferase inhibition profiling of diverse chemical library using quantitative high-throughput screening. purified P. pyralis luciferase, luminescence, biochemical. AID 1347043, 2019. Luciferin 4-monooxygenase (Photinus pyralis), P08659. 2.5% of 76,000 active. Potency, µM (series often up to 115 µM), actives largely listed as inhibitors; note: % is set by controls: 0 for no effect and ±100 for the full control effect; nearly all actives have a fitted effect of over 65% in size
Target sequence (P08659 whole entry, looked up): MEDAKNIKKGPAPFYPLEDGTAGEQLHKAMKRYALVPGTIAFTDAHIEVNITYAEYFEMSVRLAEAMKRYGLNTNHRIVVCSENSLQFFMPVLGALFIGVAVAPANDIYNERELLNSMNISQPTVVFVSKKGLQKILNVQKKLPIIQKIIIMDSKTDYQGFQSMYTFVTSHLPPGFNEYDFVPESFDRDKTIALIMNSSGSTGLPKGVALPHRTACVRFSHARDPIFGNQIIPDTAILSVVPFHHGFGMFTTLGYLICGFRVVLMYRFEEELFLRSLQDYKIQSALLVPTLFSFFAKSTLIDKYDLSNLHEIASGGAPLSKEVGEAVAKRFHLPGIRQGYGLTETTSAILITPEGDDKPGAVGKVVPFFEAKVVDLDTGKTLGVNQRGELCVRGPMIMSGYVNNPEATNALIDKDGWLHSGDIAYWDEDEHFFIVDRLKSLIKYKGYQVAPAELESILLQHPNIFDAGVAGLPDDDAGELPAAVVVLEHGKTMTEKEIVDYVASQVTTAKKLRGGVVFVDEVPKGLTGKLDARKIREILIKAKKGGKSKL
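Purified P. pyralis luciferase (10nM final) in 50mM Tris acetate pH 7.5, 10mM Mg acetate, 0.01% Tween-20, 0.05% BSA with 10uM D-luciferin and 10uM ATP. Compounds titrated qHTS. Luminescence imaged on CCD.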
hNpr1 antagonist: Natriuretic polypeptide receptor (hNpr1) antagonism - Primary qHTS | Atrial natriuretic peptide receptor 1 (Homo sapiens), P16066 | HEK293 hNpr1 GloSensor cGMP, ANP-stimulated luminescence | Potency, µM (titrated, usually from 46.3 µM), inactives show top-dose activity change, negative = inhibition, most hits filed as inhibitors | 1.6% of 76,000 active | AID 1347048, 2019; calls by dose curve; note: % is set by controls: 0 for no effect and ±100 for the full control effect; nearly all actives have a fitted effect of over 60% in size
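HEK293 cells stably expressing human Npr1 and cGMP GloSensor pGS-40F, loaded 2 h with 2% GloSensor reagent, given compound 30 min at room temperature. Luminescence read before and 20 min after 0.1 nM hNppA.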
HEK293 tox: Cytotoxic Profiling in HEK 293 Cell Line of Diverse Libraries Using Quantitative High-Throughput Screening. 6.6% of 94,000 active. Potency, µM (top dose mostly 115 µM), for the others: at the top dose activity change, negative = cytotoxicity, usual class: inhibitors. AID 1345083, 2018. HEK 293 viability, ATP luminescence (CellTiter-Glo), 48-72 h; note: % is set by controls: 0 for no effect and ±100 for the full control effect; nearly all actives have a fitted effect of over 60% in size
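Cytotoxicity was scored by loss of ATP-coupled luminescence (CellTiter-Glo) in HEK 293 cells. Compound treatment ran 48 or 72 hr at 37 degree Celsius, 5% CO2, 95% humidity.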
NIH3T3 tox: Cytotoxic Profiling in NIH 3T3 Cell Line of Diverse Libraries Using Quantitative High-Throughput Screening | NIH 3T3 viability, CellTiter-Glo ATP luminescence, 48-72 h | AID 1345082, 2018 | 4.3% of 94,000 active | Potency, µM (top dose mostly 96.7 µM), inactives show at the highest dose activity change, negative = cytotoxicity, actives largely listed as inhibitors; note: % is set by controls: 0 for no effect and ±100 for the full control effect; nearly all actives have a fitted effect of over 55% in size
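NIH 3T3 cells at 400 cells/well received 23 nL of compound by pintool and were incubated 48 or 72 h at 37 °C. Viability was read as ATP-coupled CellTiter-Glo luminescence.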
FLuc SDR -ATP: Firefly luciferase (FLuc-C-HiBiT) SDR gain of signal screen - without ATP; shares compounds with FLuc inh-1; Potency, µM (top dose mostly 32.7 µM), inactives show at the highest dose activation (signal gain), usual class: activators; 7.8% of 1,300 active; Purified FLuc-C-HiBiT, Nano-Glo HiBiT luminescence, no ATP; note: nearly all actives have a fitted effect of over 55% in size
FLuc SDR ATP: Firefly luciferase (FLuc-C-HiBiT) SDR gain of signal screen - plus ATP; purified FLuc-C-HiBiT + ATP, HiBiT complementation luminescence; 8.7% of 1,300 active; shares compounds with FLuc inh-1; Potency, µM (series often up to 32.7 µM), for inactives: at the highest dose activation (gain of signal), most hits filed as activators;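 note: signal reports ligand binding via conformational change of the enzyme rather than luciferase catalysis; % of control where 0% means no effect; nearly all actives have a fitted effect of over 55% in size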
FLuc inh-2: Firefly luciferase (FLuc-C-HiBiT) enzymatic inhibition screen - Functional assay; shares compounds with FLuc inh-1; purified FLuc-C-HiBiT enzyme, luciferin luminescence; Potency, µM (series often up to 32.7 µM), for inactives: at the top dose activity change, negative = inhibition, actives largely listed as inhibitors; 42% of 1,300 active; note: % is set by controls: 0 for no effect and ±100 for the full control effect; nearly all actives have a fitted effect of over 70% in size
* marks the source's active call; other numbers are inactive results; i = inactive; ? = inconclusive; . = not tested or not shown; [ ] = dose if it differs, or a comment. Unless noted, calls come from the whole dose curve; as a rule, active = well fitted curve in the direction sought with a large enough effect; inconclusive = small, poorly fitted or top-dose-only effect, or another doubt; inactive = no such curve, though single readings can be large; an effect the other way counts as inactive or inconclusive. Potency is the fitted concentration of half-maximal effect.

SMILES	GPT2 inhibitor	FLuc inh-1	hNpr1 antagonist	HEK293 tox	NIH3T3 tox	FLuc SDR -ATP	FLuc SDR ATP	FLuc inh-2
COCCn1c(=O)c(C(=O)N2CCN([S+](=O)([O-])c3c(C)noc3C)CC2)nc2cccnc21	-6%	.	.	i	-12%	.	.	.
Cc1ccc(-c2nc(-c3ccccc3)no2)c(Cl)c1	.	.	.	.	.	3.9µM*	3.5µM*	0.2µM*
COc1ccc(-n2nc(C3CCN(C(=O)c4ccc(F)cc4)CC3)[nH]c2=O)cc1	0%	i	-2%	-29%	-19%	.	.	.
CC1CCN(C(=O)Cn2ccn3nc(-c4ccccc4)c(CO)c3c2=O)CC1	-28%	i	1%	6%	1%	.	.	.
O=C(Nc1cccnc1)c1nc2c(o1)CCN(Cc1ccc(O)cc1)CC2	.	.	.	.	.	23%[49.3 µM]	16%[49.3 µM]	?
CC1=NS(=O)(=O)N(C)C=C1C(=O)OCc1nc(-c2ccsc2)no1	i	i	?	-11%	-13%	.	.	.
Cn1cc(C(=O)N2CCC(N3C(=O)C4(CCCCC4)C3c3ccncc3)CC2)cn1 (stereo not given)	4%	.	.	i	-13%	.	.	.
Nc1ccc2ncnc(N3CCCCC3)c2c1	2%	i	-24%	?	?	.	.	.
Cn1ncc2c(C(=O)NCc3ccc(F)cc3)cc(-c3ccsc3)nc21	i	.	.	?	?	.	.	.
O=C(NCCN1CCCCC1)C1(CCO)CCN(Cc2ccccc2)C1 (stereo not given)	-15%	i	4%	5%	-27%	.	.	.
O=C(NCc1cccc(Cl)c1)c1ccc2nc(-c3cccnc3)oc2c1	i	.	.	?	?	.	.	.
O=C(Cc1cccc(F)c1)NCCn1ccn2nc(-c3ccc(F)cc3)cc2c1=O	i	?	-16%	?	-22%	.	.	.
OC[C@@H]1CN(CC2CC2)C[C@H]1c1nc(-c2cccnc2)no1	i	?	1%	-28%	-12%	.	.	.
COc1ccccc1-c1nc(-c2ccc(C(=O)O)cc2)no1	.	.	.	.	.	16%	2.2µM*	2µM*
CCCCC(=O)Nc1cccc(-c2nc3ccccc3s2)c1	.	.	.	.	.	16%	12%	?
COC(=O)[C@@H]1Cc2ncn(C)c2CN1S(=O)(=O)c1ccc(Cl)cc1	1%[88.5 µM]	i	-2%[70.6 µM]	-3%[172 µM]	?	.	.	.
CN(Cc1ccccc1)C(=O)[C@H]1C[C@@H](O)[C@H](O)[C@@H]2N=C(Nc3ccc(-n4cccn4)cc3)S[C@@H]21	-2%	13µM*	6%	?	-27%	9%	?	?
O=C(Cc1cccc(Cl)c1)NCCNC(=O)c1ccc(-c2cncnc2)cc1	.	.	.	-20%	-21%	.	.	.

Bioassay records from PubChem.
